Shown are actives, neighbours in structure and some others; about 9.3% of the full set was active somewhere.
ELG1 genotoxic: induces genotoxicity in HEK293T cells with luciferase-tagged ELG1; HEK293T ELG1-luciferase reporter, luminescence, 16 h; Potency, µM (top dose mostly 46 µM), actives largely listed as activators; 330,000 tested, 1.3% active; AID 504466; further: nearly all actives have a fitted effect of over 60% in size
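HEK293T cells expressing luciferase-tagged ELG1 were exposed to compound or DMSO vehicle for 16 hr at 37 °C and 5% CO2. Luciferase activity was then measured with ONE-Glo after 30 min at room temperature.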
Rab9 prom act: activates the Rab9 promoter. Huh7 Rab9 promoter-luciferase reporter, luminescence, 24 h. AID 485297. Potency, µM (series often up to 9.22 µM), usual class: activators. 320,000 tested, 2.8% active; further: nearly all actives have a fitted effect of over 60% in size
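Rab9 promoter-driven luciferase in stably transfected Huh7 cells; 1500 cells/well rested 2 h, exposed to compound in DMSO for 24 h at 37 °C, 5% CO2. Luminescence read 10 min after adding luciferase reagent at ambient temperature.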
NPC1 promoter act: activates the NPC1 promoter | 320,000 tested, 2.4% active | Huh7 NPC1 promoter luciferase reporter, 24 h | Potency, µM (titrated, usually from 9.22 µM), usual class: activators | AID 485313; further: nearly all actives have a fitted effect of over 60% in size
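Luminescence read-out of NPC1 promoter-driven luciferase in stably transfected Huh7 cells; compounds delivered in DMSO and left 24 h at 37C, 5% CO2, qHTS titration format.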
FLuc modulator: firefly luciferase modulation, counter-screen for miR-21 project. Potency, µM (doses to about 57.5 µM), most hits filed as inhibitors. P08659. AID 588342. 360,000 tested, 6.9% active. purified FLuc, Km substrates, luminescence inhibition; further: nearly all actives have a fitted effect of over 55% in size
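Purified P. pyralis luciferase, 10 nM final, with Km-level 10 uM D-luciferin and 10 uM ATP in 50 mM Tris acetate pH 7.5, 10 mM Mg acetate, 0.01% Tween-20, 0.05% BSA; 6-point qHTS titration about 60 µM downward; luminescence read.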
SMN2 splice up: SMN2 splice variant enhancement | HEK293 SMN2-luciferase splicing reporter, luminescence, 30-36 h | 210,000 tested, 2.8% active | Potency, µM (series often up to 46.1 µM), usual class: activators | AID 1458; further: nearly all actives have a fitted effect of over 55% in size
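HEK293 cells carry an SMN2 […]–luciferase reporter in which exon 7 inclusion puts luciferase in frame. Cells were plated 10-12 h before compound addition, then incubated 30-36 h at 37C. ONE-Glo luminescence was read; sodium butyrate at 4.5 mM final served as control.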
ELG1 DNA repair: inhibitors of ELG1-dependent DNA repair in HEK293T cells. HEK293T ELG1-luciferase reporter, luminescence, 16 h; DNA damage induced by 5-fluorouridine. AID 504467. Potency, µM (titrated, usually from 46.1 µM), usual class: inhibitors. 330,000 tested, 2.3% active; further: nearly all actives have a fitted effect of over 55% in size
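DMSO vehicle served as the neutral condition. Each well held 2,000 cells given 5-fluorouridine plus compound; after 16 hr at 37 °C/5% CO2, ONE-Glo was added and luciferase measured 30 min later.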
ELG1 FLuc counter: luciferase inhibition in cell-free luciferin readout for ELG1 hits; shares compounds with ELG1 DNA repair; cell-free firefly luciferase luminescence counter-screen, ViewLux; Potency, µM (doses to about 46.1 µM), most hits filed as inhibitors; 350 tested, 3% active
ELG1 Luc conf: confirmation of human ELG1-dependent DNA repair inhibitors. HEK293T ELG1-luciferase levels, luminescence; cells co-treated with 5-fluorouridine. 670 tested, 68% active. Potency, µM (titrated, usually from 46.1 µM), actives largely listed as inhibitors. shares compounds with ELG1 DNA repair; further: nearly all actives have a fitted effect of over 55% in size
ELG1 MMS Luc: confirmation of human ELG1 repair inhibitors, MMS stimulated; 670 tested, 53% active; HEK293T luciferase-tagged ELG1 level, MMS stimulated; shares compounds with ELG1 DNA repair; Potency, µM (highest dose often 46.1 µM), actives largely listed as inhibitors; further: nearly all actives have a fitted effect of over 60% in size
ELG1 5-FU: confirmation of ELG1 repair inhibitors: viability with 5FU; AID 624250; cell viability with 5-FU, ELG1-dependent repair; shares compounds with ELG1 DNA repair; 670 tested, under 10 active; Potency, µM (titrated, usually from 46.1 µM), actives largely listed as cytotoxic;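 further: ELG1-luc HEK293T cells cotreated with 5-fluorouridine at 10 µM final; viability measured 16 h after compound addition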
ELG1 MMS viab: confirmation of ELG1 repair inhibitors: viability with MMS | shares compounds with ELG1 DNA repair | Cell viability with MMS, ELG1-dependent DNA repair | Potency, µM (titrated, usually from 46.1 µM), hits mostly cytotoxic | 670 tested, 33% active;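 further: ELG1-luc HEK293T cells co-treated with 10 µM MMS; viability read 16 h after compound addition; nearly all actives have a fitted effect of over 60% in size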
ELG1 unstim viab: counter-screen for ELG1 repair inhibitors: unstimulated cell viability. shares compounds with ELG1 DNA repair. cell viability counter-screen, unstimulated, luminescence. Potency, µM (doses to about 45.9 µM), usual class: cytotoxic. 900 tested, 8% active. AID 624252;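 further: compound exposure lasted 16 hours before reading; nearly all actives have a fitted effect of over 55% in size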
FLuc biochem: counter-screen for ELG1 repair inhibitors: firefly luciferase inhibition | shares compounds with ELG1 DNA repair | purified firefly luciferase, luminescence counter-screen | Potency, µM (doses to about 57.5 µM), most hits filed as inhibitors | 350 tested, 10% active | AID 624253
A number is an active result; 0 = inactive; ? = inconclusive; - = no result given. The call rests on the fitted dose curve; in most records, active means well fitted curve in the direction sought with a large enough effect; inconclusive means small, poorly fitted or top-dose-only effect, or another doubt; inactive means no such curve, though single readings can be large; an effect the other way counts as inactive or inconclusive.

SMILES	ELG1 genotoxic	Rab9 prom act	NPC1 promoter act	FLuc modulator	SMN2 splice up	ELG1 DNA repair	ELG1 FLuc counter	ELG1 unstim viab	FLuc biochem	others
COc1ccc(OCCN2CCN(C(=O)c3ccc(OC)cc3)CC2)cc1	0	0	0	0	-	3.3µM	-	0	-	ELG1 Luc conf=?;ELG1 MMS Luc=7.1µM;ELG1 5-FU=0;ELG1 MMS viab=7.9µM
CCOc1ccccc1/C=N/Nc1cc(C)nc2ccc(C)cc12	0	0	0	0	-	?	-	-	-
Cc1cc(C(=O)NCc2ccco2)no1	0	0	0	0	-	0	-	-	-
C=CCCCCCCCCCCCC(O)CC(O)COC(C)=O (stereo unspecified)	-	-	-	-	0	-	-	-	-
CN1CCN(C(=O)CCN2C(=O)S/C(=C/c3ccc(Cl)cc3)C2=O)CC1	0	0	0	?	0	0	-	-	-
COc1ccc(-c2cnc(-c3cccnc3)o2)cc1	-	-	-	-	11.2µM	-	-	0	-
CCOc1cc(C(=O)Nc2cccc(OCC(=O)N3CCOCC3)c2)cc(OCC)c1OCC	0	0	0	0	-	2.1µM	-	0	-	ELG1 Luc conf=8.9µM;ELG1 MMS Luc=?;ELG1 5-FU=0;ELG1 MMS viab=0
CN(C)c1ccc(/C=C(\NC(=O)c2ccccc2)C(=O)NCCCn2ccnc2)cc1	0	0	0	0	-	0	-	-	-
COc1cc2c(cc1OC)C(COc1ccc3c(C)cc(=O)oc3c1)N(C(=O)c1ccco1)CC2 (stereo unspecified)	0	0	0	0	0	2.31µM	0	?	0	ELG1 Luc conf=5.61µM;ELG1 MMS Luc=22.3µM;ELG1 5-FU=0;ELG1 MMS viab=?
CC1CN(S(=O)(=O)c2cccc(C(=O)Nc3ccccc3N3CCCC3)c2)CC(C)O1 (stereo unspecified)	0	0	0	0	-	0	-	-	-
CCc1ccc(CNC(=O)c2c(C)oc3ncnc(N4CCOCC4)c23)cc1	-	-	-	0	-	-	-	-	-
O=C(CSc1nnc(-c2csc3c2CCCC3)o1)Nc1ccccc1	0.58µM	0.56µM	?	0	1.8µM	?	0	?	0
Cc1nn(-c2ccccc2)c(N2CCCC2)c1/C=N/n1cnc2scc(-c3ccccc3)c2c1=O	0	0	0	0	0	13µM	0	?	0	ELG1 Luc conf=4.5µM;ELG1 MMS Luc=?;ELG1 5-FU=0;ELG1 MMS viab=0
CC(=O)N1CCN(S(=O)(=O)c2ccc(S(=O)(=O)NC3CCCCC3)cc2)CC1	0	0	0	0	-	0	-	-	-
CCOCCn1ccc2c(OCC(=O)Nc3cc(OC)ccc3OC)cccc2c1=O	0	0	0	0	-	4.1µM	-	?	-	ELG1 Luc conf=11µM;ELG1 MMS Luc=16µM;ELG1 5-FU=?;ELG1 MMS viab=?
CC(=O)c1c(C)[nH]c(C(=O)OCC(=O)NCCC2=CCCCC2)c1C	0	0	0	0	-	0	-	-	-
CCc1ccc(-c2nc(CN3CCC(C(=O)N4CCN(c5ccccc5)CC4)CC3)c(C)o2)cc1	0	0	0	?	0	?	-	-	-
O=C(CSc1ncnc2sccc12)N1CCCCC1	?	-	-	-	-	?	-	0	-
CCC(=O)N1CCN(c2ccc(NC(=O)c3ccco3)cc2)CC1	?	0	0	?	-	?	-	-	-

Source: PubChem BioAssay (National Center for Advancing Translational Sciences (NCATS))
